In the antibiotic and cytotoxicity screens of Wong et al. (2023) one finds growth inhibition call data, which are given here for 73 compounds.

Screen size: about 39,000 compounds; about 500 (1.3%) were called active. The list comes from a sample in which actives are over-represented; it also holds similar structures and randomly drawn compounds.

The subject of this assay is S. aureus RN4220. Nature of the assay: growth inhibition call (relative growth <= 0.2). Conditions: 50 µM.
For the compound `C(=N\C1CCCCCCCCCCC1)/c1ccco1`, the growth inhibition call is “inactive”.

With `CCS(=O)(=O)N1CC[C@]2(CC1)CN([C@H](CO)c1c2c2ccc(cc2n1C)OC)C(=O)CN1CCOCC1`, the growth inhibition call was “inactive”.

Consider `C[C@@H]1CN([C@H](C)CO)C(=O)c2cccc(NS(C)(=O)=O)c2O[C@@H]1CN(C)C(=O)Nc1ccc(C(F)(F)F)cc1`, for which the growth inhibition call is “active”.

For `O=C(C[C@H]1CC[C@H]2[C@@H](COC[C@@H](O)CN2C(=O)Nc2cccc(F)c2)O1)NCCCN1CCOCC1`, the growth inhibition call was “inactive”.

For the compound `C[C@@H]1CCCCO[C@H](CN(C)C(=O)Nc2ccc3c(c2)OCO3)[C@@H](C)CN([C@H](C)CO)C(=O)c2cc(NC(=O)Nc3ccccc3)ccc2O1`, the growth inhibition call was “inactive”.

As for `COc1ccc(S(=O)(=O)N(C)C[C@@H]2Oc3c(NC(=O)NC(C)C)cccc3C(=O)N([C@@H](C)CO)C[C@@H]2C)cc1`, the growth inhibition call was “inactive”.

As to `C[C@@H]1CCCCO[C@@H](CN(C)Cc2ccc(C(=O)Nc3ccccc3N)cc2)[C@@H](C)CN([C@H](C)CO)C(=O)c2cc(NC(=O)c3ccccc3)ccc2O1`, the growth inhibition call is “inactive”.

As to `CN(C)c1cc(NC(=O)CNC(C)(C)C)c(O)c2c1C[C@H]1C[C@H]3[C@H](N(C)C)C(=O)C(C(N)=O)=C(O)[C@@]3(O)C(=O)[C@H]1C2=O`, the growth inhibition call is “inactive”.

With `CC1C(NC(=O)C(=NOC(C)(C)C(=O)O)c2csc(N)n2)C(=O)N1S(=O)(=O)O` (stereo not given), the growth inhibition call was “inactive”.

As to `COc1ccc(/C=C/CN2CCC(C(=O)N[C@@H](c3ccc(F)cc3)c3ccc4ccccc4n3)CC2)cc1`, the growth inhibition call was “inactive”.

On to `COC1(NC(=O)C2SC(=C(C(N)=O)C(=O)O)S2)C(=O)N2C(C(=O)O)=C(CSc3nnnn3C)CSC21` (stereo not given), for which the growth inhibition call is “active”.

As to `C=Cn1cnc2c1c(=O)n(C)c(=O)n2C`, the growth inhibition call is “inactive”.

Consider `C[C@H](CO)N1C[C@H](C)[C@H](CN(C)Cc2ccc(-c3ccccc3)cc2)Oc2c(NC(=O)C3CC3)cccc2C1=O`, for which the growth inhibition call was “inactive”.

For the compound `C[C@@H]1CN([C@H](C)CO)C(=O)c2cc(NS(=O)(=O)c3ccccc3)ccc2O[C@H]1CN(C)S(=O)(=O)c1ccc(F)cc1`, the growth inhibition call is “inactive”.

In the case of `CN(C)CCC=C1c2ccccc2COc2ccccc21.Cl`, the growth inhibition call is “inactive”.

Consider `Cc1ccc(S(=O)(=O)N(C)C[C@@H]2Oc3c(NC(=O)c4cnccn4)cccc3C(=O)N([C@@H](C)CO)C[C@H]2C)cc1`, for which the growth inhibition call was “inactive”.

Take `C[C@@H]1CN([C@H](C)CO)C(=O)c2cccc(NC(=O)c3cnccn3)c2O[C@H]1CN(C)S(=O)(=O)c1ccccc1`: the growth inhibition call is “inactive”.

In the case of `O=C(C[C@@H]1CC[C@H]2[C@@H](COC[C@H](O)CN2S(=O)(=O)c2ccccc2)O1)N1CCOCC1`, the growth inhibition call is “inactive”.

Take `Cn1cnc(CCNC(=O)C[C@@H]2CC[C@@H]3[C@H](COC[C@@H](O)CN3C(=O)Nc3ccc(C(F)(F)F)cc3)O2)c1`: the growth inhibition call was “inactive”.

Take `C[C@@H]1CCCCO[C@H](CN(C)C(=O)Nc2ccc(C(F)(F)F)cc2)[C@@H](C)CN([C@H](C)CO)C(=O)c2cc(NC(=O)Cc3ccccc3)ccc2O1`: the growth inhibition call is “inactive”.

Take `NCc1nc(CCc2ccccc2)cs1`: the growth inhibition call was “inactive”.

For `OCc1ncc[nH]1`, the growth inhibition call was “inactive”.

Turning to `C[C@@H]1CN([C@@H](C)CO)C(=O)CCCn2nncc2CO[C@H]1CN(C)C(=O)Nc1ccc(C(F)(F)F)cc1`, the growth inhibition call was “inactive”.

On to `C[C@@H]1CN([C@@H](C)CO)C(=O)c2cc(NC(=O)Nc3ccc(F)cc3)ccc2O[C@@H](C)CCCCO[C@@H]1CN(C)Cc1ccccc1`, for which the growth inhibition call is “inactive”.

With `C[C@@H]1CN([C@@H](C)CO)C(=O)c2cccc(NC(=O)Nc3ccc(C(F)(F)F)cc3)c2O[C@H]1CN(C)C(=O)NC1CCCCC1`, the growth inhibition call was “inactive”.

Take `COc1c(C)c2c(c(O)c1CC=C(C)CCC(=O)O)C(=O)OC2`: the growth inhibition call is “inactive”.

Take `CCCNC(=O)c1cc2c(c(-c3cccc(-c4ccc(F)cc4)c3)n1)[C@H](CCO)N([S@@](=O)C(C)(C)C)C2`: the growth inhibition call was “inactive”.

Turning to `C[C@H]1CN([C@@H](C)CO)S(=O)(=O)c2ccc(C#Cc3ccc(F)cc3)cc2O[C@H]1CN(C)C(=O)CN(C)C`, the growth inhibition call was “active”.

With `C[C@H](CO)N1C[C@H](C)[C@@H](CN(C)S(C)(=O)=O)Oc2cc(-c3ccccc3F)ccc2S1(=O)=O`, the growth inhibition call was “inactive”.

`O=C(C[C@H]1CC[C@H]2[C@@H](COC[C@H](O)CN2C(=O)Nc2ccc(C(F)(F)F)cc2)O1)NCCc1ccncc1`: the growth inhibition call is “active”.

For the compound `COc1c(N2CCNC(C)C2)c(F)cc2c(=O)c(C(=O)O)cn(C3CC3)c12` (stereo not given), the growth inhibition call is “active”.

For `COc1ccc(S(=O)(=O)Nc2ccc3c(c2)CC(=O)N([C@@H](C)CO)C[C@@H](C)[C@@H](CN(C)C(=O)NC(C)C)O3)cc1`, the growth inhibition call was “inactive”.

For `CCCN(C)C[C@@H]1OCCCC[C@@H](C)Oc2ccc(NC(=O)Nc3ccc(F)cc3)cc2C(=O)N([C@H](C)CO)C[C@H]1C`, the growth inhibition call is “inactive”.

Take `CCOC(=O)CSc1nnc2c3sc4nc(N5CCOCC5)c5c(c4c3ncn12)CC(C)(C)OC5`: the growth inhibition call is “inactive”.

Regarding `Cc1cc(C(=O)c2cc3cc(Cl)ccc3o2)ccc1Cl`, the growth inhibition call was “inactive”.

Take `O=C(CN1CCOCC1)N[C@H]1CC[C@H](CCNS(=O)(=O)c2ccccc2F)O[C@H]1CO`: the growth inhibition call was “inactive”.

For `C[C@@H]1CN([C@H](C)CO)S(=O)(=O)c2ccc(C#Cc3ccc(F)cc3)cc2O[C@@H]1CN(C)C(=O)CN(C)C`, the growth inhibition call was “inactive”.

As to `C[C@@H](C[N+](C)(C)C)OC(N)=O`, the growth inhibition call was “inactive”.

Take `Cc1ccc(S(=O)(=O)N(C)C[C@H]2OCCCC[C@@H](C)Oc3ccc(NC(=O)c4ccccc4)cc3C(=O)N([C@@H](C)CO)C[C@@H]2C)cc1`: the growth inhibition call was “inactive”.

Consider `CCN(CC)C(=O)c1cccnc1`, for which the growth inhibition call was “inactive”.

As for `CNC[C@H]1OCCCC[C@@H](C)Oc2ccc(NC(=O)Nc3ccc(C(F)(F)F)cc3)cc2C(=O)N([C@H](C)CO)C[C@@H]1C`, the growth inhibition call was “inactive”.

On to `COc1ccc2c3c([nH]c2c1)[C@H](CO)N(Cc1ccc(cc1)Cl)C[C@]13CCN(CCc2ccccc2)CC1`, for which the growth inhibition call was “inactive”.

For the compound `C/C=C\C1=C(C(=O)O)N2C(=O)[C@H](NC(=O)[C@@H](N)c3ccc(O)cc3)[C@@H]2SC1`, the growth inhibition call is “inactive”.

For the compound `CO[C@@H]1CN(C)C(=O)c2cc(NS(C)(=O)=O)ccc2OC[C@@H](C)N(C(=O)C2CCCCC2)C[C@@H]1C`, the growth inhibition call is “inactive”.

Regarding `CC(C)(O/N=C(\C(=O)N[C@@H]1C(=O)N2C(C(=O)O)=C(C[N+]3(CCNC(=O)c4ccc(O)c(O)c4Cl)CCCC3)CS[C@H]12)c1csc(N)n1)C(=O)O`, the growth inhibition call was “inactive”.

Regarding `CCC(=O)O[C@H]1[C@H](O[C@@H]2[C@@H](C)[C@H](O[C@H]3C[C@@](C)(OC)[C@@H](O)[C@H](C)O3)[C@@H](C)C(=O)O[C@H](CC)[C@@](C)(O)[C@H](O)[C@@H](C)C(=O)[C@H](C)C[C@@]2(C)O)O[C@H](C)C[C@@H]1N(C)C`, the growth inhibition call is “inactive”.

As for `O=C1CN(N=Cc2ccc([N+](=O)[O-])o2)C(=O)N1`, the growth inhibition call was “active”.

For the compound `O=C(C[C@@H]1CC[C@H]2[C@@H](COC[C@@H](O)CN2S(=O)(=O)c2ccc(Cl)cc2)O1)NCC1CCCCC1`, the growth inhibition call is “active”.

In the case of `CC(=O)N1[C@H](CNC(=O)CN2CCOCC2)[C@H](c2ccccc2)[C@@H]1CO`, the growth inhibition call is “inactive”.

Consider `O=C1CCNc2cc3ccccc3cc21`, for which the growth inhibition call is “active”.

With `CSc1c(-c2ccc(Cl)cc2)[nH]c2ccccc12`, the growth inhibition call is “active”.

Regarding `O=C(C[C@H]1CC[C@H]2[C@@H](COC[C@@H](O)CN2C(=O)Nc2cccc(Cl)c2)O1)NCCCN1CCOCC1`, the growth inhibition call is “inactive”.

As for `C[C@@H]1CN([C@@H](C)CO)C(=O)c2cccc(NS(C)(=O)=O)c2O[C@@H]1CN(C)C(=O)Nc1ccc2c(c1)OCO2`, the growth inhibition call was “inactive”.

For the compound `COc1ccc(CN(C)C[C@H]2OCCCC[C@H](C)Oc3ccc(NC(=O)c4ccccc4)cc3C(=O)N([C@@H](C)CO)C[C@@H]2C)cc1`, the growth inhibition call was “inactive”.

`CON=C1CN(c2nc3c(cc2F)c(=O)c(C(=O)O)cn3C2CC2)CC1CN.CS(=O)(=O)O` (stereo not given): the growth inhibition call is “active”.

Take `O=C(/C=C/c1cccc(-c2cn(-c3cccc(C(=O)N4CCC5(CC4)C(=O)NCN5c4ccccc4)c3)nn2)c1)NO`: the growth inhibition call was “inactive”.

For `COC1C=COC2(C)Oc3c(C)c(O)c4c(O)c(c(C=NN5CCN(C6CCCC6)CC5)c(O)c4c3C2=O)NC(=O)C(C)=CC=CC(C)C(O)C(C)C(O)C(C)C(OC(C)=O)C1C` (stereo not given), the growth inhibition call is “inactive”.

As to `CC(C)NC(=O)Nc1ccc2c(c1)C(=O)N([C@H](C)CO)C[C@H](C)[C@H](CN(C)Cc1ccc(C(=O)O)cc1)O2`, the growth inhibition call was “inactive”.

For the compound `C[C@@H]1CN([C@H](C)CO)S(=O)(=O)c2ccc(C#Cc3ccc(F)cc3)cc2O[C@H]1CN(C)C(=O)CN(C)C`, the growth inhibition call is “inactive”.

Regarding `O=C(Cn1ccc([N+](=O)[O-])n1)N1CCOCC1`, the growth inhibition call was “inactive”.

As for `C[C@@H]1CN([C@H](C)CO)C(=O)c2cc(C#Cc3ccccc3F)cnc2O[C@H]1CN(C)C(=O)C1CCOCC1`, the growth inhibition call is “inactive”.

In the case of `CCCCC/C=C/CCC(=O)N[C@H]1[C@H](Oc2c3cc4cc2Oc2ccc(cc2Cl)[C@@H](O[C@@H]2O[C@H](CO)[C@@H](O)[C@H](O)[C@H]2NC(C)=O)[C@@H]2NC(=O)[C@H](NC(=O)[C@@H]4NC(=O)[C@H]4NC(=O)[C@@H](Cc5ccc(c(Cl)c5)O3)NC(=O)[C@H](N)c3ccc(O)c(c3)Oc3cc(O)cc4c3)c3ccc(O)c(c3)-c3c(O[C@H]4O[C@H](CO)[C@@H](O)[C@H](O)[C@@H]4O)cc(O)cc3[C@@H](C(=O)O)NC2=O)O[C@H](CO)[C@@H](O)[C@@H]1O`, the growth inhibition call is “active”.

Consider `COc1ccc(S(=O)(=O)N(C)C[C@H]2OCCCC[C@H](C)Oc3ccc(NS(C)(=O)=O)cc3C(=O)N([C@H](C)CO)C[C@H]2C)cc1`, for which the growth inhibition call was “inactive”.

In the case of `Cc1noc(C)c1NC(=O)Nc1ccc2c(c1)C(=O)N([C@H](C)CO)C[C@H](C)[C@@H](CN(C)C(=O)NC1CCCCC1)OCCCC[C@@H](C)O2`, the growth inhibition call was “inactive”.

For `COc1cc(C=Cc2ccc(O)cc2)cc(OC)c1`, the growth inhibition call was “active”.

Take `C[C@H]1CN([C@@H](C)CO)C(=O)c2cc(C#Cc3ccc(F)cc3)cnc2O[C@@H]1CN(C)CC1CCOCC1`: the growth inhibition call was “inactive”.

For the compound `CCCSc1nc(N[C@@H]2C[C@H]2c2ccc(F)c(F)c2)c2nnn([C@@H]3C[C@H](OCCO)[C@@H](O)[C@H]3O)c2n1`, the growth inhibition call was “active”.

`C[C@H](CO)N1C[C@H](C)[C@H](CN(C)Cc2ccncc2)Oc2ccc(NC(=O)Nc3ccc(C(F)(F)F)cc3)cc2C1=O`: the growth inhibition call is “inactive”.

For `CN(Cc1ccccc1)C(=O)[C@H](Cc1ccc2ccccc2c1)NC(=O)[C@@H]1CCCN1C(=O)Nc1ccccc1[N+](=O)[O-]`, the growth inhibition call was “inactive”.

For the compound `C[C@@H]1CCCCO[C@@H](CN(C)C(=O)Nc2ccc3c(c2)OCO3)[C@@H](C)CN([C@@H](C)CO)C(=O)c2cc(NC(=O)Nc3ccc(F)cc3)ccc2O1`, the growth inhibition call is “inactive”.

Regarding `C[C@@H]1CCCCO[C@@H](CN(C)Cc2ccc(Cl)c(Cl)c2)[C@H](C)CN([C@H](C)CO)C(=O)c2cc(NC(=O)C3CCCCC3)ccc2O1`, the growth inhibition call was “inactive”.

In the case of `COc1ccc(C2=C(N)C(=O)NC2=O)cc1OC`, the growth inhibition call was “inactive”.

`Oc1ccccc1CNc1ccc(C2CCCCC2)cc1`: the growth inhibition call is “inactive”.
